Cycloheximide cs: counter-screen for Shiga toxin inhibitors: cycloheximide protein synthesis inhibition. hit rate 12% among 300,000. max response, %. cell reporter, cycloheximide protein synthesis inhibition counterscreen; in the data active = max response mostly above about 13%, no sharp cut-off; inactive = mostly below about 14%; also: read at 38.3 µM for the half of the compounds with a filed dose; 0% is about no effect
Pf growth 48h: inhibits P. falciparum growth in the first generation, 48 h | P. falciparum luciferase growth in erythrocytes, 48 h | Potency, µM (top dose mostly 28.7 µM), without a hit: at the top dose activity change, negative = inhibition, usual class: inhibitors | hit rate 5.9% among 310,000; also: potency is read from the fitted curve at half-maximal effect; % is scaled to controls: 0 for no effect and ±100 for the full control effect
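Read-out is firefly luciferase luminescence from an integrated reporter in P. falciparum, so falling signal marks reduced parasite growth. Infected erythrocytes were at 2% hematocrit and 0.1% parasitemia (final) in Albumax-supplemented RPMI 1640.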
Pf growth 96h: P. falciparum growth inhibition at 96 hours; P. falciparum luciferase reporter growth, 96 h; Potency, µM (titrated, usually from 28.7 µM), for inactives: at the highest dose activity change, negative = inhibition, usual class: inhibitors; hit rate 6.9% among 320,000; AID 504834; also: potency is read from the fitted curve at half-maximal effect; % is scaled to controls: 0 for no effect and ±100 for the full control effect
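Compounds incubated with erythrocytes infected by luciferase-expressing P. falciparum (2% hematocrit, 0.05% parasitemia final) for 96 hours, 37 C in 5% CO2. Growth inhibition scored as decreased luciferase luminescence.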
Shiga toxin inh: blocks Shiga toxin action in Vero cells; inhibition, % at 38.7 µM; Vero cells, Shiga toxin protein synthesis inhibition reporter; AID 2315; hit rate 9.2% among 290,000; in the data active = inhibition mostly above about 28%, no sharp cut-off; inactive = mostly below about 43%; also: 0% is about no effect
An asterisk follows results filed as active; u = inconclusive; x = no result given; + = active, no number; [ ] = another dose, or the depositor's remark. Rows were chosen to be rich in hits. Some 21% of all compounds tested hit in one or more screens of this group. Unless noted, calls follow the shape of the dose curve; as a rule, active = well fitted inhibition curve with a large enough effect; inconclusive = small, poorly fitted or top-dose-only effect, or another doubt; inactive = no such curve, though single readings can be large or run the other way.

SMILES | Cycloheximide cs | Pf growth 48h | Pf growth 96h | Shiga toxin inh
C[C@H](CO)NC(=O)[C@H](C)[C@H]1C[C@]1(C)[C@H](NC(=O)OCc1ccccc1)c1ccccc1 | -3 | 3% | 1% | -15
CCCn1c(N)c(N(C)C)c(=O)n(CC(=O)Nc2ccc(OC(F)(F)F)cc2)c1=O | -3 | -2% | 10µM* | 2
O=C(NC(=S)Nc1ccc(N2CCCCC2)cc1)c1ccco1 | 39* | 144% | 14% | 92*
COc1ccc(NC(=O)Cc2c(C)n(C(=O)c3ccc(Cl)cc3)c3ccc(OC)cc23)cc1 | 13 | u | 3.3µM* | 28
Cc1nc(C(=O)N2CCCC(Nc3ccc(C)c(C)c3)C2)cs1 (stereo unspecified) | 0 | 3% | 275% | -2
CCOC(=O)c1cc2c(=O)n3cccc(C)c3nc2n(CCOC)c1=NC(C)=O | 1 | u | 6.6µM* | 13
O=[N+]([O-])c1cc(C(F)(F)F)ccc1NCCOc1ccccc1 | 48* | 41% | 55% | 31*
CCS(=O)(=O)N1CCN(c2nc(-c3ccccc3)cs2)CC1 | 18* | 29% | u | 30
O=C(OCC(=O)N1c2ccccc2Sc2ccccc21)c1ccc[n+]([O-])c1 | 2 | -24% | u | 2
CCNC(=O)NC(=O)C(C)OC(=O)C1CCN(S(=O)(=O)c2ccccc2C(=O)OC)CC1 (stereo unspecified) | -1 | -7% | 6% | -4
N#Cc1ccc(Oc2cnccn2)cc1 | -2 | x | -5% | 10
COc1cccc(NC(=O)NCCC2=CCCCC2)c1 | 19* | 34% | u | 74*
O=C(CSc1ccccn1)c1ccc(F)cc1 | 34* | x | -17% | 58*
CC(C)(C)c1cc(NC(=O)c2ccco2)no1 | 44* | 198% | -8% | 81*
CCCCOC(=O)c1ccc(NC(=O)c2cnccn2)cc1 | 18 | 26% | -4% | 10
COc1ccc(S(=O)(=O)CCC(=O)NCCc2ccc(C)cc2)cc1 | -3 | 6% | x | -6
CCOC(=O)c1nc(NCc2ccccc2F)c2ccccc2n1 | 2 | u | u | -3
CCCCC(=O)NC1(C(F)(F)F)NC(=O)N(C)C1=O (stereo unspecified) | -3 | 0% | -9% | 3
CCN(CC)CCNc1nc(-c2ccccc2)c2c(c1C#N)CC(C)(C)OC2 | -2 | x | 8.3µM* | -11
Cc1cccc(C(=O)NCC(=O)N2CCN(S(=O)(=O)c3ccc4c(c3)OCCO4)CC2)c1 | x | u | -24% | x
CC(=O)Nc1ccc(S(=O)(=O)NCCC(=O)NCC2COc3ccccc3O2)cc1 (stereo unspecified) | -2 | u | -2% | 11
COc1ccc(OC(=O)c2cnn(-c3ccccc3)c2C)cc1 | 45* | 198% | x | 133*
Cc1ccc(SCCSc2nc(N)cc(=O)[nH]2)cc1 | 22* | 0% | 66% | 33
CCN(C(=O)c1ccco1)c1nnc(-c2ccc(OC)cc2)s1 | 30* | 261% | 26% | +
O=C(Nc1ccccc1Cl)C1CCN(S(=O)(=O)c2cccc3nonc23)CC1 | 2 | -12% | u | -22
SMILES | Cycloheximide cs | Pf growth 48h | Pf growth 96h | Shiga toxin inh
O=C(CCc1nc2ccccc2s1)OCC(=O)c1ccccc1 | 12* | 44% | 55% | 31
Cc1cc(O)c(/C=N/Nc2ccccc2Cl)c(=O)o1 | 22* | u | 12% | 24
C/C(=N/NS(=O)(=O)c1cccc([N+](=O)[O-])c1)c1ccncc1 | -2 | 13% | -22% | 14
Cc1ccc(S(=O)(=O)N(C)C)cc1NC(=O)C(C)OC(=O)C1CCCC1 (stereo unspecified) | x | -7% | 9% | x
CCCCSc1nc2c(cnn2-c2ccccc2)c(=O)n1N | 42* | 79% | -1% | 94*
O=C(NCC(c1cccs1)N1CCOCC1)c1ccccc1NS(=O)(=O)c1cc([N+](=O)[O-])ccc1Cl (stereo unspecified) | -1 | u | 13µM* | -6
CCOc1ccccc1NC(=O)CN1C(=O)CSC(C)C1=O (stereo unspecified) | 7 | -13% | -11% | 38
O=C(CCNC(=O)c1ccc([N+](=O)[O-])cc1)Nc1cccc(S(=O)(=O)N2CCOCC2)c1 | x | 1% | u | x
CCCc1cnc(N2CCN(C(=O)c3c(-c4ccccc4)noc3C)CC2)nc1 | -2 | -17% | -2% | -14
CCOC(=O)C1(CCCc2ccccc2)CCN(C(=O)C2CCCN(C(N)=O)C2)CC1 (stereo unspecified) | -1 | u | 13µM* | -4
COc1cc(-c2nc3n(n2)C(c2ccc(F)cc2)C2=C(CCCC2=O)N3)cc(OC)c1OC (stereo unspecified) | -4 | 5.2µM* | 61% | -15
Cc1nnc(NC(=O)C23CC4CC(CC(C4)C2)C3)s1 | -3 | -3% | 11% | -4
CCN1C(=O)CC(c2ccc(OC(C)C)cc2)C1=O (stereo unspecified) | 11 | -4%[0.00184 µM] | 33% | 35
CCC(C)N1CCNCC1 (stereo unspecified) | -8 | 13% | 0% | 29
c1ccc(CNc2nc(-c3cccnc3)cs2)cc1 | 34* | u | 8% | 48
CCCCCOc1ccc(C(=O)CCC(=O)NNC(=O)c2ccncc2)cc1 | x | 61% | 40% | x
Oc1c(Cl)cc(Cl)cc1/C=N/NC(=S)NC1CC2C=CC1C2 (stereo unspecified) | 1 | 0.83µM* | u | 31
O=C(CCCCn1c(=O)c2ccccc2n(CC(=O)Nc2ccc(F)cc2)c1=O)NCc1ccco1 | -1 | 12µM* | u | 15
CC(C)(C)NC(=O)C(=O)NNC(=O)c1ccc(C(C)(C)C)cc1 | 1 | u | 63% | -3
Fc1ccc(/C=C/c2nnc(-c3cccs3)o2)cc1 | 31* | 176% | 188% | 75*
c1ccc(-n2ncc3c(NC4CCCCCC4)ncnc32)cc1 | 45* | 130% | 67% | 62*
CCn1c(SCC(=O)Nc2cc(C)on2)nc2c(c1=O)SCC2 | -2 | u | -6% | -6
CC(=O)c1cc(CN2CCN(C3CCN(C(C)C)CC3)C(CCO)C2)cs1 (stereo unspecified) | 1 | 39% | u | -4
Clc1cccc(/C=N/Nc2ncnc3ccccc23)c1 | 35* | -75% | u | 62*
Cc1cc(=O)[nH]c(Nc2ccc(C(=O)OC(C)C)cc2)n1 | -2 | u | 2.6µM* | -3
SMILES | Cycloheximide cs | Pf growth 48h | Pf growth 96h | Shiga toxin inh
COC(=O)c1ccc(NC(=O)COc2ccc3c(c2)OCO3)cc1 | 20* | u | u | -7
COc1cc(C(=O)Nc2nc3ccccc3[nH]2)ccc1OC(F)F | 39* | 139% | -67% | 62*
COC(=O)[C@@]12CCCN1[C@H](c1ccc(-c3ccc(C(C)=O)cc3)c(OC)c1)[C@H]1C(=O)N(C)C(=O)[C@H]12 | x | 13µM* | u | x
O=C1/C(=C/c2ccc(Br)cc2)Oc2cc(O)ccc21 | 29* | 40% | 13% | 61*
OCC[C@H]1C[C@@H](O)[C@H](O)[C@]2(Cc3ccccc3CO2)O1 | x | 6% | 4% | x
O=C(CSc1nc2c(oc3ccccc32)c(=O)n1CC1CCCO1)NCc1ccccc1 (stereo unspecified) | x | -35% | -1% | x
N=C1C(c2ccccc2)=C(O)CN1CCO | 1 | 17% | 0% | -6
CC(C)CN(CC(C)C)S(=O)(=O)N1CCC(C(=O)NC2CCCCCCC2)CC1 | -2 | u | 12µM* | -15
CCCc1cc(C(=O)Nc2cc(C)nn2-c2ccccc2)no1 | -2 | x | 123% | 3
COc1ccc(-c2cc(CNC(=O)CCl)on2)cc1 | 11 | 2.9µM* | 1.5µM* | 19
